Some of the results follow. Inconclusive results are not listed. Calls of active or inactive are those of the source. The call rests on the fitted dose curve; in most records, active means well fitted inhibition curve with a large enough effect; inconclusive means small, poorly fitted or top-dose-only effect; inactive means no such curve, though single readings can be large or run the other way.
target: Lysine-specific demethylase 4E (Homo sapiens) (UniProt B2RXH2); experiment: Inhibitors of Human Jumonji Domain Containing 2E (JMJD2E): 8HQs - Round 1; conditions: FDH-coupled NADH fluorescence (FDH is formaldehyde dehydrogenase)
Text: The fine interplay among methylation states of several lysine residues on the tails of histone proteins is a major determinant of the transcriptional state of the associated DNA coding regions and is commonly referred to as the histone code. Histone lysine demethylases catalyze the removal of methyl groups from methylated lysine sidechains on histones H3 and H4, thus antagonizing the reactions catalyzed by histone lysine methyltransferases. […] In search for novel inhibitors of JMJD2E demethylase, a member of the largest set of histone demethylases belonging to the Fe(II) and 2-oxoglutarate oxygenase (2OG) superfamily, we performed a quantitative high-throughput screen (Inglese 2006) by using an assay which utilizes a trimethylated peptide substrate corresponding to a fragment of histone H3 (sequence ARKme3STGGK) with detection of the formaldehyde co-product in real time by a formaldehyde dehydrogenase (FDH) coupled reaction. FDH catalyzes oxidation of formaldehyde to formic acid with the concomitant reduction of the non-fluorescent beta-nicotinamide adenine dinucleotide hydrate (NAD+) cofactor to the fluorescent NADH co-product. This assay is a following of SAR around 8-hydroxyquinoline-based inhibitors of JMJD2E. References: Inglese, J., Auld, D., Jadhav, A., Johnson, R., Simeonov, A., Yasgar, A., Zheng, W. and Austin, C. Proc Natl Acad Sci USA 2006, 103, 11473-11478. N. R. Rose, S. S. Ng, J. Mecinovic, B. M. Lienard, S. H. Bello, Z. Sun, M. A. McDonough, U. Oppermann and C. J. Schofield, J Med Chem, 2008, 51, 7053-7056. Sakurai, M., Rose, N., Schultz, L., Quinn, A., Jadhav, A., Ng, S., Oppermann, U., Schofield, C.J. and Simeonov, A. Mol BioSystems 2009, in press. S. Michael, D. Auld, C. Klumpp, A. Jadhav, W. Zheng, N. Thorne, C. Austin, J. Inglese and A. Simeonov, Assay Drug Dev Technol, 2008, 6, 637-657. Assay Provider: Structural Genomics Consortium [SGC] Screening Center PI: Austin, C.P. Screening Center: NIH Chemical Genomics Center [NCGC]
Reagents and Controls: Ferrous ammonium sulfate, (+)-sodium L-ascorbate, beta-nicotinamide adenine dinucleotide hydrate (NAD+), Tween-20, formaldehyde dehydrogenase from P. putida (FDH), and disodium 2-oxoglutarate were from Sigma (St. Louis, MO). Black solid-bottom 384-well or 1,536-well assay plates were from Greiner Bio-One (Monroe, NC). Enzyme was supplied by Prof. Udo Oppermann, SGC-Oxford. The catalytic domain of human JMJD2E (residues 1-337) was produced as an N-terminally His6-tagged protein in E. coli, and purified by Ni-affinity chromatography and size-exclusion chromatography, and stored in HEPES 50 mM/ NaCl 500 mM pH 7.5, as reported in Rose 2008. The trimethylated histone peptide substrate ARK(me3)STGGK was synthesized and HPLC-purified by the Tufts University Core Facility (Boston, MA). Substrate solution (Sakurai 2009) contained 50 uM ARK(me3)STGGK, 0.00025 U/uL FDH, 50 uM 2-oxoglutarate, 250 uM NAD+, 1 mM ascorbate, and 10 uM ferrous ammonium sulfate. Controls and plate map: Buffer (150 mM HEPES pH 7.5 containing 0.01% Tween-20) in columns 3 and 4 as negative control (no enzyme) and 100 nM JMJD2E final concentration in columns 1,2, and 5-48. […] The plate was transferred to ViewLux imager where an initial reading using standard UV optics (Ex 340 nm, Em 450 nm) was obtained. The plate was then removed from the reader, incubated for 30 minutes at room temperature, and returned to the reader for a second fluorescence reading. […]

Lysine-specific demethylase 4E (Homo sapiens), sequence (B2RXH2 1-337 limits assumed): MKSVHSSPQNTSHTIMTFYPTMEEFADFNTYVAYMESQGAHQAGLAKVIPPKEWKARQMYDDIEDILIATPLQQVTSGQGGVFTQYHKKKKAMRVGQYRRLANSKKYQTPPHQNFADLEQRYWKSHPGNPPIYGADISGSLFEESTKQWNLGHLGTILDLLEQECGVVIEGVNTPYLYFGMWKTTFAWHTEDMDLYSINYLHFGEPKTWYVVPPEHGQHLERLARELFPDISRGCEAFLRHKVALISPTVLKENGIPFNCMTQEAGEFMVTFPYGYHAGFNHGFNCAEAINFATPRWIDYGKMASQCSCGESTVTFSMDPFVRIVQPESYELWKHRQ

Potency, active:
Oc1cccc2cc(-c3ccncc3)cnc12 18.2 µM, CC(=O)NC(c1cccs1)c1cc(Cl)c2cccnc2c1O (stereo not given) 12.9 µM, Nc1ccc(Nc2cc(O)c3ncccc3c2)cc1 32.4 µM, Oc1c(CN2CCCC2)cc(COCc2ccccc2)c2cccnc12 5.01 µM, Oc1ccc(/C=C/c2c(F)cccc2F)c2cccnc12 8.91 µM

Reference: PubChem BioAssay AID493212 (National Center for Advancing Translational Sciences (NCATS), 2011)
